MEKK2mut PB1 HTS = MEK5 binding signal on mutant MEKK2 PB1, primary screen, biochemical, multiplex bead flow cytometry, Alexa488-MEK5 | percent response, % at 10 µM | Alexa488-MEK5 binding to MEKK2 mutant | 290,000 compounds, 0.35% hits; in the data active means percent response above about 24%, passing the limit was not always enough
UBC13 polyUb = UBC13 polyubiquitin chain formation inhibitors, primary screen, biochemical, TR-FRET, uHTS | Ubiquitin-conjugating enzyme E2 N (Homo sapiens), P61088 | inhibition, % at 20 µM | 330,000 compounds, 0.47% hits; in the data active means inhibition above about 45%, passing the limit was not always enough; inconclusive means no clear call, values can overlap the other calls
Rce1 inh = yeast Rce1p protease inhibitors, primary screen, biochemical, fluorescence, cell-free homogeneous | CAAX prenyl protease 2 (Saccharomyces cerevisiae (strain ATCC 204508 / S288c)), Q03530 | yeast membranes, quenched prenylated peptide cleavage fluorescence | calls only | 290,000 compounds, 0.27% hits | AID 2563, 2010;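 active means fall in fluorescence gain of 50% or more versus controls, with final raw signal at or below 3038400; inconclusive means same 50% fall but final raw signal above 3038400; inactive means fall in fluorescence gain under 50%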
MEKK3 PB1 HTS = modulators of MEKK3-MEK5 PB1 binding, primary screen, biochemical, wildtype MEKK3, multiplex bead flow cytometry, Alexa488-MEK5; bead-based flow cytometry, Alexa488-MEK5 binding to MEKK3; actives lie on both sides; 0 = blocked by unlabeled MEK5, 100 = vehicle; binding response (% of control), % at 10 µM; 290,000 compounds, 1.4% hits;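 active means binding response more than 3 SD above or below the average of its plate-row segment, actives on both sides; inconclusive means wells at one plate position flagged as instrument error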;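 further: Alexa488 bead fluorescence after subtracting the streptavidin-only scavenger bead signal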
Target sequence (Q99759 whole entry, looked up): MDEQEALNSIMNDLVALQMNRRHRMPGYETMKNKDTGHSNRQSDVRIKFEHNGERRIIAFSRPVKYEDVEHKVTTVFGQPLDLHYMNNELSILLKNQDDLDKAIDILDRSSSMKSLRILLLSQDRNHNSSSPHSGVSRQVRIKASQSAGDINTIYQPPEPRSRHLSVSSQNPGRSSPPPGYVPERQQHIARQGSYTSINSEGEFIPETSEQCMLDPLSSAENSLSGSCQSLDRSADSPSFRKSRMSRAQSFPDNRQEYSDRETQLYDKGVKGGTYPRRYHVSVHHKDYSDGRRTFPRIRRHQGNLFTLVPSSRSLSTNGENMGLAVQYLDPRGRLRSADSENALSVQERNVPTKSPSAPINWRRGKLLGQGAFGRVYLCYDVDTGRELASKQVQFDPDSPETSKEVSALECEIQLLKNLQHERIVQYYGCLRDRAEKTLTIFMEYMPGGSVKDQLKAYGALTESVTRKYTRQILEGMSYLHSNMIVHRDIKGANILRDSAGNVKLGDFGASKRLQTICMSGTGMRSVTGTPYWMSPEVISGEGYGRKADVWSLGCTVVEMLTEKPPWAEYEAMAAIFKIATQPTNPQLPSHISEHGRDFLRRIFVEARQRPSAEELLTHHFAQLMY
MEKK2 WT-MEK5 = modulators of MEK5 binding to wildtype MEKK2, primary screen, biochemical, multiplex bead flow cytometry, Alexa488-MEK5 | AID 1531, 2009 | Mitogen-activated protein kinase kinase kinase 2 (Homo sapiens), Q9Y2U5 | 290,000 compounds, 1.1% hits | Alexa488-MEK5 binding to MEKK2 WT; actives lie on both sides | binding response (% of control), % at 10 µM; in the data active means binding response below about 67% or above about 130%; inconclusive means no clear call, values can overlap the other calls; inactive means in between
Casp3 counter = CASP3 inhibitor validation, counterassay for project on UBE2N polyubiquitination blockers, biochemical, one dose; Recombinant caspase-3, Caspase-Glo 3/7 luminescence, 60 min; shares compounds with UBC13 polyUb; inhibition, % at 20 µM; 1,400 compounds, 4% hits;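 active means mean inhibition across replicates above about 26%, limit read from the data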
UBC13 conf = UBC13 polyubiquitination inhibitors, single-point retest, confirmation, biochemical, TR-FRET, single concentration | inhibition, % at 10 µM | shares compounds with UBC13 polyUb | 1,400 compounds, 68% hits; in the data active means inhibition above about 45%; inconclusive means no clear call, values can overlap the other calls
Of the large screens only hits and unclear results are named; the others gave an inactive call (follow-up assays come after a bar, where shown). Compounds with a hit are over-represented: about 2.5% of the library has one in this group of screens.

CCOC(=O)c1cc(-c2ccccc2)nc2ccc(C)cc12	UBC13 polyUb 54 | Casp3 counter inactive | UBC13 conf inactive
Cc1ccc(NC2=CC(=O)CC(c3ccccc3)C2)cc1 (stereo unspecified)	UBC13 polyUb 45.0 | Casp3 counter inactive | UBC13 conf inactive
N#C[C@H]1C(O)C(O)c2ccccc2N1C(=O)c1ccccc1 (stereo partly specified)	UBC13 polyUb 58 | Casp3 counter inactive | UBC13 conf inactive
CCCC(=O)N(CCN1CCOCC1)c1nc2c(C)cccc2s1	UBC13 polyUb 68.6 | Casp3 counter inactive | UBC13 conf 73.1
Cc1sc2ncnc(NCC(O)c3ccc([N+](=O)[O-])cc3)c2c1C (stereo unspecified)	none
C#CCOCCOCCOCCNc1nc(N2CCN(C(=O)[C@H](CCCCN)n3cc(CN)nn3)CC2)nc(N2CCN(C(=O)[C@H](CCCCN)n3cc(CN)nn3)CC2)n1	UBC13 polyUb 103.2 (no result: MEKK2mut PB1 HTS, Rce1 inh, MEKK3 PB1 HTS, MEKK2 WT-MEK5) | Casp3 counter inactive | UBC13 conf 111.7
COc1cccc(-c2nc(CS(=O)(=O)CC(=O)Nc3cc(OC)ccc3OC)c(C)o2)c1	none
O=C(CCN1C(=O)[C@@H]2Cc3ccccc3CN2C1=O)N[C@@H](Cc1ccccc1)C(=O)O	none
CN(Cc1ccc(Cl)c(Cl)c1)C(=O)c1cccc(S(=O)(=O)N2CCN(Cc3ccccc3)CC2)c1	UBC13 polyUb 85.9 (no result: MEKK2mut PB1 HTS, Rce1 inh, MEKK3 PB1 HTS, MEKK2 WT-MEK5) | Casp3 counter inactive | UBC13 conf 104.4
COc1ccc2sc(-c3ccccc3OC)c(C#Cc3cncn3C)c2c1	UBC13 polyUb 51 (no result: MEKK2mut PB1 HTS, Rce1 inh, MEKK3 PB1 HTS, MEKK2 WT-MEK5) | Casp3 counter inactive | UBC13 conf inactive
COc1ccccc1NC(=O)COc1cccnc1[N+](=O)[O-]	UBC13 polyUb 46 (no result: MEKK2mut PB1 HTS, Rce1 inh, MEKK3 PB1 HTS, MEKK2 WT-MEK5) | Casp3 counter inactive | UBC13 conf inactive
CN(C)C(CNC(=O)c1coc2ccccc2c1=O)c1ccccc1 (stereo unspecified)	UBC13 polyUb 56.4 | Casp3 counter inactive | UBC13 conf 58.9
O=C(CSc1nc2ccccc2c(=O)n1-c1ccccc1)N1CCC1	none
COc1ccc(N(CC(=O)NN=C2CCN(C)CC2)S(=O)(=O)c2ccccc2)c(OC)c1	none
Cc1cc2nc(NCCCO)n(CC(=O)c3cc(C(C)(C)C)c(O)c(C(C)(C)C)c3)c2cc1C	UBC13 polyUb 70 (no result: MEKK2mut PB1 HTS, Rce1 inh, MEKK3 PB1 HTS, MEKK2 WT-MEK5) | Casp3 counter inactive | UBC13 conf 49
O=C(Nc1ccc2c(c1)OCCO2)N1CCN(Cc2ccccc2)CC1	none
NC(=S)N=Nc1c(O)[nH]c2cc(F)c(F)cc12	UBC13 polyUb 82 | Casp3 counter inactive | UBC13 conf 99
CCCCn1c(N)c(N(CCC(C)C)C(=O)C2CCCC2)c(=O)[nH]c1=O	none (no result: MEKK2mut PB1 HTS, Rce1 inh, MEKK3 PB1 HTS, MEKK2 WT-MEK5)
COc1cc(OC)cc(C(=O)OCCCOC(=O)c2cc(OC)cc(OC)c2)c1	none
O=C(NN1C(=O)c2cc(Br)ccc2NC1c1ccccc1Cl)c1ccncc1 (stereo unspecified)	none
O=C(c1ccc(S(=O)(=O)N2CCCC2)cc1)N1CCC(CN2C(=O)c3cccc4cccc(c34)C2=O)CC1	UBC13 polyUb 90.9 | Casp3 counter inactive | UBC13 conf 95.4
Cc1ccc(CNC(=O)COc2ccc(S(=O)(=O)N3CCCC3)cc2)cc1	none
Cc1ccc(NC(=O)CCNC(=O)c2ccccc2)cc1F	none
O=C(COC(=O)C1CCCCC1)Nc1cc([N+](=O)[O-])ccc1F	none
CCN(CC)CC(=O)N1CCCC(N2CCN(c3cccc(C(F)(F)F)c3)CC2)C1 (stereo unspecified)	none
CC1(C)NC(=O)N(CC(=O)OCC(=O)NC(=O)c2ccccc2)C1=O	none (no result: MEKK2mut PB1 HTS, MEKK3 PB1 HTS, MEKK2 WT-MEK5)
CC(=O)Nc1ccc(S(=O)(=O)N2CCN(CC(O)COc3ccc4ccccc4c3)CC2)cc1 (stereo unspecified)	UBC13 polyUb 47.0 | Casp3 counter inactive | UBC13 conf 49.0
O=C(NCCCN1CCCC1)c1ccc2c(c1)N(Cc1ccccc1)CCS2	UBC13 polyUb 54.8 | Casp3 counter inactive | UBC13 conf 68.8
CC(C)c1nnc(NC(=O)C2CCCN2C(=O)Nc2ccccc2[N+](=O)[O-])s1 (stereo unspecified)	none
COc1ccc(NC(=O)N2CCCC2C(=O)NCc2ccc(F)cc2)cc1 (stereo unspecified)	none (no result: Rce1 inh)
COc1ccccc1-c1sc2cc3c(cc2c1C#Cc1cncn1C)OCO3	UBC13 polyUb 45 (no result: MEKK2mut PB1 HTS, Rce1 inh, MEKK3 PB1 HTS, MEKK2 WT-MEK5) | Casp3 counter inactive | UBC13 conf inactive
COC(=O)Cn1ncn2cccc2c1=O	none
O=C(C1CC=CCC1)N1CCC(CO)(Cc2ccc(Cl)cc2)CC1 (stereo unspecified)	none
CC[C@H](C)[C@@H](NC(=O)O[C@@H]1C(=O)c2cc(OC)ccc2O[C@H]1c1ccc(OC)c(Br)c1)C(=O)OC	UBC13 polyUb 46.4 (no result: Rce1 inh) | Casp3 counter inactive | UBC13 conf inconclusive
NS(=O)(=O)c1ccc(NC(=O)N2c3ccccc3Sc3ccccc32)cc1	UBC13 polyUb 46 | Casp3 counter inactive | UBC13 conf inactive
COc1cccc(-c2c(-c3cc(OC)cc(OC)c3)n(C)c3ccc(-c4ccc(OC)nc4)cc23)c1	UBC13 polyUb 46.4 (no result: MEKK2mut PB1 HTS, Rce1 inh, MEKK3 PB1 HTS, MEKK2 WT-MEK5) | Casp3 counter inactive | UBC13 conf inconclusive
CCN1CCN(C(=O)CCCCCn2c(=O)[nH]c3cc(C(=O)OC)ccc3c2=O)CC1	none
Nn1c(SCC(=O)NCCCc2ccccc2)nnc1-c1cccnc1	none
COc1ccc(-c2c3c(nc4sc(C(=O)Nc5ccccc5)c(N)c24)CCC3)cc1	UBC13 polyUb 46 | Casp3 counter inactive | UBC13 conf inactive
COc1ccc(CN2CC(C(=O)NCCCN3CCCCC3)CC2=O)cc1 (stereo unspecified)	none
O=C(CCn1cccc1)Nc1ccc(OC(F)(F)F)cc1	none
O=C(Nc1ccnn1C1CCN(Cc2ccc(Cl)cc2)CC1)C1CCCC1	none
CCC(C)c1ccc(S(=O)(=O)N2CCN(C(C)CC(=O)O)CC2)cc1 (stereo unspecified)	none
